Compounds with a hit are over-represented: about 12% of the library has one in this group of screens.
Pf growth 48h = inhibits P. falciparum growth in the first generation, 48 h; AID 504832; 310,000 compounds, 5.9% hits; P. falciparum luciferase growth in erythrocytes, 48 h; Potency, µM (titrated, usually from 28.7 µM), without a hit: top-dose activity change, negative = inhibition, hits mostly inhibitors; note: % is set by controls: 0 for no effect and ±100 for the full control effect
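Cell-based growth assay: transgenic P. falciparum expressing firefly luciferase, cultured in red cells within RPMI 1640 containing 0.5% w/v Albumax, 24 mM bicarbonate and gentamycin. A drop in luciferase activity indicates inhibition.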
SARS PLpro yeast = inhibitors of SARS-CoV papain-like protease in yeast. S. cerevisiae expressing SARS-CoV PLpro, growth rescue. Potency, µM (doses to about 32.9 µM), without a hit: at the highest dose activity, positive = growth rescue, most hits filed as activators. 330,000 compounds, 0.19% hits. AID 485353; calls by dose curve; note: 0% is about no effect; nearly all actives have a fitted effect of over 55% in size
Sm TGR block = inhibitors of Schistosoma mansoni thioredoxin glutathione reductase; Q962Y6; purified TGR, DTNB reduction, TNB absorbance 405 nm; Potency, µM (series often up to 114 µM), inactives show at the highest dose activity change, negative = inhibition, most hits filed as inhibitors; 360,000 compounds, 3% hits; note: % is set by controls: 0 for no effect and ±100 for the full control effect; nearly all actives have a fitted effect of over 60% in size
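TGR 20 nM + NADPH 100 uM (dispensed conc.), cpd preinc 15 min RT; start with NADPH (500 uM addition) then DTNB (15 mM addition). Kinetic TNB absorbance, 405 nm filter. Four-parameter Hill fit across titration.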
Pf growth 96h = P. falciparum growth inhibition at 96 hour, primary screen for plastid delayed-death inhibitors | P. falciparum luciferase reporter growth, 96 h | Potency, µM (highest dose often 28.7 µM), without a hit: at the highest dose activity change, negative = inhibition, hits mostly inhibitors | 320,000 compounds, 6.9% hits | AID 504834; note: % is set by controls: 0 for no effect and ±100 for the full control effect
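Luminescence readout: decreased luciferase signal marks inhibited growth of reporter-expressing P. falciparum in infected red cells (2% hematocrit, 0.05% parasitemia final), exposed to compound two generations (96 h, 37 C, 5% CO2).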
An asterisk follows results filed as active; ? = inconclusive; nt = no result given; [ ] = remark or other dose. Unless noted, calls come from the whole dose curve; as a rule, active = well fitted curve in the direction sought with a large enough effect; inconclusive = small, poorly fitted or top-dose-only effect, or another doubt; inactive = no such curve, though single readings can be large; an effect the other way counts as inactive or inconclusive. Potency is the fitted concentration of half-maximal effect.

SMILES	Pf growth 48h	SARS PLpro yeast	Sm TGR block	Pf growth 96h
O=C(c1ccccc1)c1ccc(NCCCn2ccnc2)c([N+](=O)[O-])c1	?	-1%	-5%	12µM*
CN(Cc1nc(-c2cccnc2)no1)S(=O)(=O)c1ccc2ccccc2c1	18%	2%	0%	10%
Cc1ccc(/C=C/C(=O)N2CCN(c3ncccn3)CC2)o1	6%	-19%	3.2µM*	141%
CN(CCC1CCCCO1)C(=O)CCc1nnc(CCc2ccccc2)o1 (stereo not drawn)	4%	2%	-25%	24%
Cc1ccc2c(C)nc(NC3=NCN(CCc4ccccc4)CN3)nc2c1	2.6µM*	0%	-12%	239%
CCC1CCCCN1CCCNC(=O)c1ccc(CS(=O)(=O)c2ccccc2OC)o1 (stereo not drawn)	16%	-5%	-17%	12%
CCOC(=O)C1CCN(C(c2cccc(F)c2)c2sc3nc(C)nn3c2O)CC1 (stereo not drawn)	?	12%	-7%	?
O=[N+]([O-])c1ccc(-n2nnnc2CN2CCOCC2)cc1	3%	2%	nt	6.6µM*
O=C1/C(=C/c2ccco2)SC(=S)N1CC1CCCO1 (stereo not drawn)	-3%	-1%	20µM*	16%
CCOC(=O)C1=C(C)N=C2c3ccccc3C(=O)C2C1c1ccc(Cl)cc1 (stereo not drawn)	10µM*	-12%	-9%	10µM*
CCN1CCN(c2ccc(S(=O)(=O)N3CCCCC3)cc2NC(=O)C(C)Oc2ccc(F)cc2)CC1 (stereo not drawn)	8.3µM*	-3%	2%	-24%
COc1cc(/C=N/NC(=O)c2cccs2)ccc1O	76%	1%	-5%	35%
CC(C)(O)[C@H]1Cc2cc3ccc(=O)oc3cc2O1	115%	-1%	1%	206%
COc1ccccc1-n1cnc2cc(NCc3ccccc3O)ccc21	?	0%	2%	?
O=C(CCl)NNC(=O)c1c(O)c2ccccc2[nH]c1=O	?	0%	14µM*	?
O=C(O)CNC(=S)NCc1ccccc1	13µM*	1%	-2%	20%
Cc1cc(-c2ccccc2)[nH]c(=O)c1C#N	13%	3%	-2%	2%
COc1ccc(S(=O)(=O)N(C)CC(=O)N2CCCCC2)cc1Cl	8%	1%	-6%	?
CCCCS(=O)(=O)/C=C\C=C/S(=O)(=O)CCCC	9.3µM*	-33%	2.2µM*	?
CCC(C)N(CCNC(=O)CC1Oc2ccccc2NC1=O)C1CCCCC1 (stereo not drawn)	nt	-6%	-16%	?
N#Cc1ccsc1NC(=O)COC(=O)CCS(=O)(=O)c1ccccc1	nt	6%	nt	nt
CC(=O)c1c(C(C)=O)c(C)n(-c2cccc([N+](=O)[O-])c2)c1C	-4%	8%	-2%	9.3µM*
Clc1nssc1=Nc1nncs1	21%	3%	50µM*	84%
Cc1csc(NC(=O)C2CC(=O)N(c3ccc(C)c(C)c3)C2)n1 (stereo not drawn)	11%	3%	3%	0%
CCCCc1cc(=O)oc2cc(C)cc(OCC(=O)NCc3cccnc3)c12	10µM*	1%	7%	9.3µM*
SMILES	Pf growth 48h	SARS PLpro yeast	Sm TGR block	Pf growth 96h
O=C(CSc1ccc2nnc(-c3ccccn3)n2n1)Nc1cccc(F)c1	?	-9%	4%	13µM*
Cc1ccc(C)c(NC(=O)c2ccc3c(c2)N(Cc2ccc(F)cc2)C(=O)CS3=O)c1 (stereo not drawn)	3.3µM*	-23%	-1%	-12%
COc1ccc(-c2csc(NC(C)=O)n2)cc1OC	29%	-4%	0%	nt
CCOC(=O)c1ccc(NC(=O)CC2C(=O)OCCN2CC)cc1 (stereo not drawn)	57%[5.75 µM]	-5%	22µM*	15%
CCN(CC)C(=O)COC(=O)c1cc(-c2ccco2)nc2ccccc12	?	-1%	1.8µM*	?
O=C(O)C1C2C=CC(O2)C1C(=O)NCCC1=CCCCC1 (stereo not drawn)	19%	-5%	22µM*	nt
CC1=C(C(=O)OCC(C)C)C(c2cccc(F)c2)N2C(=O)C(C)SC2=N1 (stereo not drawn)	10µM*	-15%	-6%	12µM*
CCn1cc(C(=O)NC(C)C)c(=O)c2cc(F)c(N3CCN(C(=O)c4ccco4)CC3)cc21	5.2µM*	3%	-7%	5.9µM*
O=C1C2C3C=CC(C3)C2C(=O)N1CCN1CCN(S(=O)(=O)/C=C/c2ccccc2)CC1 (stereo not drawn)	-3%	0%	nt	5.9µM*
O=C(CN1CCCC1c1cccs1)N1CCN(S(=O)(=O)c2cccc(F)c2)CC1 (stereo not drawn)	?	-30%	-2%	?
Cc1ccc(C)c(NC(=O)CSc2nnc(CNC(=O)c3ccco3)n2C)c1	28%	4%	71%	2.1µM*
Cc1cc(C)c(C#N)c(SCCS(=O)(=O)c2ccc(Cl)cc2)n1	?	-2%	?	-21%
CC1=C(C(=O)N2CCN(c3ccc(Cl)cc3)CC2)C2(CCC(C)CC2)OC1=O (stereo not drawn)	nt	nt	-16%	nt
NC(CS)C(=O)O (stereo not drawn)	4.3µM*	nt	nt	-8%
O=c1c2ccccc2nc(/C=C/c2cccc([N+](=O)[O-])c2)n1CCO	-17%	9%	-10%	-24%
O=C1N(c2ccccc2C(F)(F)F)OC1(Cc1ccccc1)c1ccccc1 (stereo not drawn)	1µM*	-2%	2%	?
O=C(NCc1cccnc1)/C(=C/c1ccco1)NC(=O)c1ccccc1	28%	3%	6%	12µM*
Cc1cc(S(=O)(=O)N2CCCC2)ccc1OCC(=O)NCc1ccco1	-19%	4%	40µM*	nt
CN(CC(=O)Nc1ccc(F)cc1)C(=O)CSc1ncccn1	19%	0%	-2%	41%
NC(=S)c1cc2cc(Cl)ccc2oc1=O	-3%	3%	1%	19%
COc1cc(NC(=O)C2CCN(c3nc4ccccc4nc3C(F)(F)F)CC2)cc(OC)c1	nt	nt	8%	nt
CN(C)c1ccc(/C=C2\N=C(C(C)(C)C)OC2=O)cc1	33%	-3%	-17%	15%
CCOc1ccc(C(=O)N/N=C(\c2ccccc2)c2ccccn2)cc1	13µM*	-38%	12%	12µM*
CCOc1ccc(CNC(=O)C2CCN(S(=O)(=O)c3cn(C)cn3)CC2)cc1OC	nt	nt	0%	nt
NC(CC(=O)O)c1ccc(Br)cc1 (stereo not drawn)	3%	-4%	3%	9.3µM*
CCc1cccc(C)c1NC(=O)CCCSc1nc2ccccc2s1	?	-16%	-2%	?
CCO/C=C/C(=O)N(C)CCC#N	13%	1%	-26%	12µM*
CCOC(=O)C1CCN(S(=O)(=O)c2ccc3[nH]c4c(c3c2)CCCC4)CC1	-17%	15%	14%	10µM*
Cc1ccc(-c2cc(C(F)(F)F)c(C#N)c(=O)[nH]2)cc1	2%	9%	-3%	-3%

High-throughput results deposited in PubChem by National Center for Advancing Translational Sciences (NCATS).
